Laboratory results taken from the supplement of paper PMC12282887.
± gives the standard deviation of the averaged measurements.

Experiments:
Test in all cases: promoter activity interaction Z-score (Lux/OD deviation from empty-vector control); higher = stronger promoter induction by the compound
[1] = test system: E. coli BW25113 acrABp lux reporter
Method in brief: (§1)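 Low-copy luxCDABE promoter reporters were carried by E. coli BW25113, either wild type or lacking one of three genes, grown in 40 µl LB Lennox in 384-well plates at 37°C. Each compound was run at four 1:2 dilutions in biological duplicates, with OD600 and luminescence read every 30 min for 12 h. Integration used 0–8 h for wild type and 1–9 h for deletion strains, and wells under 10% of the median growth value were removed. Luminescence normalised to growth was fitted against a control, and the Z-transformed residual is the score.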

[2] = test system: E. coli BW25113 marRABp lux reporter
Method in brief: as §1

[3] = test system: E. coli BW25113 micFp lux reporter
Method in brief: as §1

[4] = test system: E. coli BW25113 ompFp lux reporter
Method in brief: as §1

[5] = test system: E. coli BW25113 robp lux reporter
Method in brief: as §1

[6] = test system: E. coli BW25113 soxSp lux reporter
Method in brief: as §1

[7] = test system: E. coli BW25113 tolCp lux reporter
Method in brief: as §1

[8] = 11.9 µg/ml, genetic background: wild type
[9] = 11.9 µg/ml, genetic background: ΔmarA
[10] = 11.9 µg/ml, genetic background: Δrob
[11] = 11.9 µg/ml, genetic background: ΔsoxS
[12] = 23.7 µg/ml, genetic background: wild type
[13] = 23.7 µg/ml, genetic background: ΔmarA
[14] = 23.7 µg/ml, genetic background: Δrob
[15] = 23.7 µg/ml, genetic background: ΔsoxS
[16] = 47.4 µg/ml, genetic background: wild type
[17] = 47.4 µg/ml, genetic background: ΔmarA
[18] = 47.4 µg/ml, genetic background: Δrob
[19] = 47.4 µg/ml, genetic background: ΔsoxS
[20] = 94.8 µg/ml, genetic background: wild type
[21] = 94.8 µg/ml, genetic background: ΔmarA
[22] = 94.8 µg/ml, genetic background: Δrob
[23] = 94.8 µg/ml, genetic background: ΔsoxS

NCCc1ccc(O)c(O)c1 [Dopamine]
promoter activity interaction Z-score [1, 8]: 0.174 ± 0.27 | promoter activity interaction Z-score [1, 9]: -0.87 ± 0.6 | promoter activity interaction Z-score [1, 10]: -0.259 ± 0.25 | promoter activity interaction Z-score [1, 11]: 0.316 ± 0.49 | promoter activity interaction Z-score [1, 12]: -0.0683 ± 0.28 | promoter activity interaction Z-score [1, 13]: -0.0201 ± 0.65 | promoter activity interaction Z-score [1, 14]: -0.428 ± 0.0062 | promoter activity interaction Z-score [1, 15]: -0.0876 ± 0.18 | promoter activity interaction Z-score [1, 16]: 0.18 ± 0.084 | promoter activity interaction Z-score [1, 17]: -1.12 ± 0.53 | promoter activity interaction Z-score [1, 18]: -0.499 ± 0.094 | promoter activity interaction Z-score [1, 19]: -0.0203 ± 0.46 | promoter activity interaction Z-score [1, 20]: -0.304 ± 0.4 | promoter activity interaction Z-score [1, 21]: -0.754 ± 0.56 | promoter activity interaction Z-score [1, 22]: -0.623 ± 0.094 | promoter activity interaction Z-score [1, 23]: -0.852 ± 0.031 | promoter activity interaction Z-score [2, 8]: 0.0994 ± 0.32 | promoter activity interaction Z-score [2, 9]: -0.339 ± 0.18 | promoter activity interaction Z-score [2, 10]: -0.285 ± 0.05 | promoter activity interaction Z-score [2, 11]: -0.021 ± 0.064 | promoter activity interaction Z-score [2, 12]: -0.265 ± 0.15 | promoter activity interaction Z-score [2, 13]: 0.159 ± 0.52 | promoter activity interaction Z-score [2, 14]: 0.121 ± 0.22 | promoter activity interaction Z-score [2, 15]: -0.3 ± 0.046 | promoter activity interaction Z-score [2, 16]: 0.113 ± 0.12 | promoter activity interaction Z-score [2, 17]: -0.369 ± 0.073 | promoter activity interaction Z-score [2, 18]: -0.155 ± 0.3 | promoter activity interaction Z-score [2, 19]: -0.126 ± 0.099 | promoter activity interaction Z-score [2, 20]: -0.305 ± 0.37 | promoter activity interaction Z-score [2, 21]: 0.217 ± 1.1 | promoter activity interaction Z-score [2, 22]: -0.642 ± 0.091 | promoter activity interaction Z-score [2, 23]: -0.61 ± 0.21 | promoter activity interaction Z-score [3, 8]: -0.0957 ± 0.4 | promoter activity interaction Z-score [3, 9]: -0.00669 ± 0.09 | promoter activity interaction Z-score [3, 10]: -0.0714 ± 0.048 | promoter activity interaction Z-score [3, 11]: -0.289 ± 0.13 | promoter activity interaction Z-score [3, 12]: 0.149 ± 0.39 | promoter activity interaction Z-score [3, 13]: 0.0171 ± 0.089 | promoter activity interaction Z-score [3, 14]: -0.0648 ± 0.13 | promoter activity interaction Z-score [3, 15]: -0.0534 ± 0.087 | promoter activity interaction Z-score [3, 16]: -0.077 ± 0.31 | promoter activity interaction Z-score [3, 17]: -0.0143 ± 0.025 | promoter activity interaction Z-score [3, 18]: -0.12 ± 0.027 | promoter activity interaction Z-score [3, 19]: -0.221 ± 0.014 | promoter activity interaction Z-score [3, 20]: -0.3274 ± 0.00091 | promoter activity interaction Z-score [3, 21]: 0.0328 ± 0.11 | promoter activity interaction Z-score [3, 22]: -0.149 ± 0.093 | promoter activity interaction Z-score [3, 23]: -0.745 ± 0.067 | promoter activity interaction Z-score [4, 8]: 0.401 ± 0.57 | promoter activity interaction Z-score [4, 9]: -0.363 ± 0.16 | promoter activity interaction Z-score [4, 10]: -0.182 ± 0.48 | promoter activity interaction Z-score [4, 11]: -0.36 ± 0.38 | promoter activity interaction Z-score [4, 12]: -0.18 ± 0.33 | promoter activity interaction Z-score [4, 13]: 0.285 ± 0.88 | promoter activity interaction Z-score [4, 14]: -0.131 ± 0.68 | promoter activity interaction Z-score [4, 15]: -0.722 ± 0.37 | promoter activity interaction Z-score [4, 16]: 0.112 ± 0.24 | promoter activity interaction Z-score [4, 17]: -0.55 ± 0.36 | promoter activity interaction Z-score [4, 18]: -0.52 ± 0.2 | promoter activity interaction Z-score [4, 19]: -0.843 ± 0.13 | promoter activity interaction Z-score [4, 20]: -0.811 ± 0.18 | promoter activity interaction Z-score [4, 21]: -0.358 ± 0.12 | promoter activity interaction Z-score [4, 22]: -0.473 ± 0.64 | promoter activity interaction Z-score [4, 23]: -1.22 ± 0.11 | promoter activity interaction Z-score [5, 8]: 0.58 ± 0.43 | promoter activity interaction Z-score [5, 9]: -0.0165 ± 0.28 | promoter activity interaction Z-score [5, 10]: -0.285 ± 0.42 | promoter activity interaction Z-score [5, 11]: -0.285 ± 0.27 | promoter activity interaction Z-score [5, 12]: 0.285 ± 0.52 | promoter activity interaction Z-score [5, 13]: 1.42 ± 1.2 | promoter activity interaction Z-score [5, 14]: -0.0375 ± 0.68 | promoter activity interaction Z-score [5, 15]: 0.593 ± 1.6 | promoter activity interaction Z-score [5, 16]: 0.737 ± 0.14 | promoter activity interaction Z-score [5, 17]: -0.645 ± 0.12 | promoter activity interaction Z-score [5, 18]: -0.805 ± 0.17 | promoter activity interaction Z-score [5, 19]: -1.1 ± 0.16 | promoter activity interaction Z-score [5, 20]: -0.828 ± 0.0096 | promoter activity interaction Z-score [5, 21]: 0.583 ± 0.9 | promoter activity interaction Z-score [5, 22]: -1.32 ± 0.2 | promoter activity interaction Z-score [5, 23]: -2.04 ± 0.13 | promoter activity interaction Z-score [6, 8]: 0.474 ± 0.25 | promoter activity interaction Z-score [6, 9]: -0.0183 ± 0.11 | promoter activity interaction Z-score [6, 10]: -0.0377 ± 0.026 | promoter activity interaction Z-score [6, 11]: -0.0441 ± 0.24 | promoter activity interaction Z-score [6, 12]: 0.394 ± 0.015 | promoter activity interaction Z-score [6, 13]: 0.0576 ± 0.031 | promoter activity interaction Z-score [6, 14]: -0.0399 ± 0.15 | promoter activity interaction Z-score [6, 15]: -0.277 ± 0.03 | promoter activity interaction Z-score [6, 16]: 0.201 ± 0.11 | promoter activity interaction Z-score [6, 17]: -0.0617 ± 0.12 | promoter activity interaction Z-score [6, 18]: -0.00712 ± 0.2 | promoter activity interaction Z-score [6, 19]: -0.3 ± 0.13 | promoter activity interaction Z-score [6, 20]: -0.211 ± 0.15 | promoter activity interaction Z-score [6, 21]: -0.1512 ± 0.0014 | promoter activity interaction Z-score [6, 22]: -0.176 ± 0.19 | promoter activity interaction Z-score [6, 23]: -0.581 ± 0.061 | promoter activity interaction Z-score [7, 8]: 0.393 ± 0.4 | promoter activity interaction Z-score [7, 9]: -0.496 ± 0.057 | promoter activity interaction Z-score [7, 10]: -0.398 ± 0.89 | promoter activity interaction Z-score [7, 11]: 0.889 ± 0.7 | promoter activity interaction Z-score [7, 12]: 0.663 ± 0.58 | promoter activity interaction Z-score [7, 13]: 0.117 ± 0.58 | promoter activity interaction Z-score [7, 14]: -0.413 ± 0.2 | promoter activity interaction Z-score [7, 15]: -0.0415 ± 0.32 | promoter activity interaction Z-score [7, 16]: -0.164 ± 0.13 | promoter activity interaction Z-score [7, 17]: -0.559 ± 0.79 | promoter activity interaction Z-score [7, 18]: -0.226 ± 0.6 | promoter activity interaction Z-score [7, 19]: -0.165 ± 0.64 | promoter activity interaction Z-score [7, 20]: -0.754 ± 0.24 | promoter activity interaction Z-score [7, 21]: -0.55 ± 0.46 | promoter activity interaction Z-score [7, 22]: -0.192 ± 0.73 | promoter activity interaction Z-score [7, 23]: -1 ± 0.74
